Common to all, as to experiment: NCI-60 one-dose screen, 48 h (100 = growth as untreated, 0 = no growth, -100 = all killed)
The test system of experiment [1] is EKVX NSCLC. The settings on record: 10 µM unless noted.
Experiment [2] has as its system UO-31 renal. The settings on record: 10 µM unless noted.
Experiment [3] deals with TK-10 renal. The settings on record: 10 µM unless noted.
For experiment [4], the system named is ACHN renal. The settings on record: 10 µM unless noted.
The subject of experiment [5] is CAKI-1 renal. The settings on record: 10 µM unless noted.
The test system of experiment [6] is CCRF-CEM leukemia. The settings on record: 10 µM unless noted.
Experiment [7] concerns MOLT-4 leukemia. The settings on record: 10 µM unless noted.
In experiment [8] the test system is SR leukemia. The settings on record: 10 µM unless noted.
In experiment [9] the test system is RPMI-8226 leukemia. The settings on record: 10 µM unless noted.
The subject of experiment [10] is OVCAR-8 ovarian. The settings on record: 10 µM unless noted.
Experiment [11] deals with OVCAR-5 ovarian. The settings on record: 10 µM unless noted.
Experiment [12] relates to OVCAR-4 ovarian. The settings on record: 10 µM unless noted.
The test system of experiment [13] is SK-OV-3 ovarian. The settings on record: 10 µM unless noted.
The subject of experiment [14] is IGROV1 ovarian. The settings on record: 10 µM unless noted.
For experiment [15], the system named is OVCAR-3 ovarian. The settings on record: 10 µM unless noted.
Experiment [16] relates to NCI/ADR-RES ovarian. The settings on record: 10 µM unless noted.
Experiment [17] has as its system A498 renal. The settings on record: 10 µM unless noted.
Experiment [18] relates to SN12C renal. The settings on record: 10 µM unless noted.
In experiment [19] the test system is HS 578T breast. The settings on record: 10 µM.

For nine molecules, growth results are on record in PubChem BioAssay (NCI).

SMILES strings stand for the structures. This is part of a sample that, as a whole, favours compounds with a hit. Of some 83,000 tested, about 20% had one in any assay.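 Method: cells in 96-well plates; compound added at one concentration; 48 h incubation; percent growth measured; values under 10 scored active.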 Values without a mark were called inactive. Activity calls are given as the source filed them.

`O=C(Nc1nc2cccc(-c3ccc(CN4CCS(=O)(=O)CC4)cc3)n2n1)C1CC1`: the growth in experiment [1] was 106%; in [2], 75.3%; in experiment [3] it was 66.3%; in experiment [4], 93.6%; in [5], 88.4%; in [6] it was 30.9%. Further, the growth in experiment [7] was 41%; in experiment [8], 45.4%; in [9], 62.5%; in experiment [10], 58.1%; in experiment [11] it was 75.3%; in experiment [12], 78.4%. Moreover, the growth in experiment [13] is 58.4%; in experiment [14] it was 65%; in [15], 57.5%; in experiment [16], 90.3%.

Consider `CCN(CC)CCN1C(=O)c2cccc3c(-c4ccc5c(c4)ncn5C4CCCCC4)ccc(c23)C1=O`, for which the growth in experiment [1] is 15.6%; in experiment [2], -23.7% (active); in experiment [3], 32.1%; in [4], 10%; in experiment [5], 19.7%; in experiment [17] it was -11.6% (active). Besides, the growth in [6] was 11.4%; in experiment [7], -9.62% (active); in experiment [8], -14% (active); in experiment [9], -33% (active); in [10], 25.9%; in experiment [11] it was 36.4%. For the same molecule, the growth is 32.9% in experiment [12]; 21.2% in experiment [13]; 28.4% in experiment [14]; 44.8% in experiment [15]; 21.8% in experiment [16].

Turning to `Cn1c(Nc2ccc(C(F)(F)F)cc2)nc2cc(Oc3ccnc(-c4ncc(C(F)(F)F)[nH]4)c3)ccc21`, the growth in [1] was 57.9%; in [2] it was 28.8%; in experiment [3], 95%; in [4], 42.2%; in experiment [5], 34.7%; in [17], 23.7%. Also, the growth was 36.6% in experiment [6]; 25.7% in [7]; 32.1% in [8]; 86.7% in [9]; 58.1% in experiment [10]; 63.2% in experiment [11]. Besides, the growth in experiment [12] was 64.7%; in experiment [13] it was 6.69% (active); in experiment [14], 33.1%; in [15], 58.8%; in experiment [16], 66.3%.

Regarding `FC(F)(F)c1ccc(CNc2ccc(Cc3c[nH]c4ncc(Cl)cc34)cn2)cn1`, the growth in [1] was 30.3%; in [18] it was 52.2%; in [2], 10.7%; in experiment [4], 31.6%; in [5], 25.2%; in experiment [17] it was 18.3%. Also, the growth in experiment [6] is 23.4%; in experiment [7] it was 7.19% (active); in experiment [8], 11.1%; in experiment [9] it was 26.3%; in experiment [10], 14.3%; in [11] it was 30.5%. Besides, the growth was 30% in experiment [12]; 16% in experiment [13]; 41% in experiment [14]; 41.6% in experiment [15]; 12.6% in experiment [16].

As to `CCNC(=O)C#Cc1ccc2c(C(=Nc3ccc(CN(C)C)cc3)c3ccccc3)c(O)[nH]c2c1`, the growth was 49% in experiment [1]; 8.22% (active) in experiment [2]; 35.6% in [4]; 32.7% in [5]; -40.3% (active) in [17]; 17.3% in [6]. The growth in [7] was 10.9%; in [8], -13.6% (active); in experiment [9] it was 30%; in experiment [10], 48.3%; in experiment [11], 5.7% (active); in experiment [12], 51.9%. In addition, the growth in [13] is 10.8%; in experiment [14], 5.41% (active); in [15], 51%; in experiment [16], 54.3%.

As to `CC(=O)C1CC(C)CCC1C(C)C` (stereo unspecified), the growth in experiment [1] was 106%; in experiment [2], 67.4%; in experiment [3], 83.2%; in [4], 87.8%; in experiment [5], 122%; in experiment [17], 92.4%. Moreover, the growth in [6] is 70.5%; in experiment [7], 83.1%; in [8] it was 78.9%; in [9], 56.3%; in experiment [10], 109%; in experiment [11] it was 105%. The growth in [12] was 61.4%; in [13], 108%; in [14], 99.2%; in [15], 94.7%; in experiment [19], 106%; in experiment [16], 86.4%.

For the molecule `Cc1cc(Nc2ncc(Cl)c(Nc3ccccc3S(=O)(=O)C(C)C)n2)c(OC(C)C)cc1C1CCNCC1`, the growth in experiment [1] was -87.6% (active); in experiment [2] it was -96.4% (active); in experiment [3] it was -96.1% (active); in experiment [4], -100% (active); in experiment [5], -99.5% (active); in experiment [17], 40.2%. Moreover, the growth was -47.5% (active) in experiment [6]; -59.9% (active) in experiment [7]; -44.7% (active) in [8]; -56.7% (active) in experiment [9]; -67.2% (active) in experiment [10]; -96.6% (active) in [11]. The growth was -89.2% (active) in experiment [12]; -32.2% (active) in [13]; -72.2% (active) in experiment [14]; -96.4% (active) in experiment [15]; -60.6% (active) in experiment [16].

As to `Cc1cc(Oc2ccccc2)ccc1Nc1ncnc2ccc(-c3cnc(Cl)c(NS(C)(=O)=O)c3)cc12`, the growth was 21.3% in [1]; 3.47% (active) in [2]; 4.28% (active) in experiment [3]; 30.4% in experiment [4]; 2.11% (active) in experiment [5]; -30.8% (active) in [17]. For the same molecule, the growth in experiment [6] is 21.2%; in experiment [7] it was -0.671% (active); in experiment [8], 14.2%; in experiment [9], 7.65% (active); in experiment [10] it was 40.4%; in experiment [11], 10.8%. Moreover, the growth in [12] is 40.1%; in experiment [13], -26.3% (active); in [14], -23.5% (active); in experiment [15], 11.7%.

`C=CC(=O)N1CCC(Oc2cc3c(Nc4ccc(Cl)c(Cl)c4F)ncnc3cc2OC)CC1`: the growth in [1] was 18.7%; in experiment [18], 15.8%; in [2], -31.6% (active); in experiment [4] it was -3.88% (active); in [5], -34.2% (active); in experiment [17], -69.8% (active). For the same molecule, the growth is 20.9% in experiment [6]; -10.5% (active) in [7]; -20.2% (active) in experiment [8]; 35% in [9]; 18.4% in experiment [10]; 25.3% in experiment [11]. The growth in experiment [12] was 39%; in experiment [13], -37.4% (active); in experiment [14], -44.8% (active); in experiment [15], 19.4%; in experiment [16], -16.8% (active).
